# Shown are actives, neighbours in structure and some others; about 6.1% of the full set was active somewhere.
# D1 potentiator: Potentiators of Human D1 Dopamine Receptor: qHTS; potentiation, % at 10 µM; D(1A) dopamine receptor (Homo sapiens), P21728; actives 0.036% (n = 360,000); AID 504651, 2011; HEK293 TREx D1 cells, calcium flux, dopamine EC20 potentiation; in the data active means potentiation above about 30%; further: 0% is about no effect
# DRD3 agonist: qHTS of D3 Dopamine Receptor Agonist: qHTS; D(3) dopamine receptor (Homo sapiens), P35462; D3R DiscoveRx beta-arrestin cells, luminescence, 90 min; max activation, %; actives 0.58% (n = 410,000); AID 652048, 2013; in the data active means max activation above about 30%; further: 0% is about no effect
# Target sequence (P35462 whole entry, looked up): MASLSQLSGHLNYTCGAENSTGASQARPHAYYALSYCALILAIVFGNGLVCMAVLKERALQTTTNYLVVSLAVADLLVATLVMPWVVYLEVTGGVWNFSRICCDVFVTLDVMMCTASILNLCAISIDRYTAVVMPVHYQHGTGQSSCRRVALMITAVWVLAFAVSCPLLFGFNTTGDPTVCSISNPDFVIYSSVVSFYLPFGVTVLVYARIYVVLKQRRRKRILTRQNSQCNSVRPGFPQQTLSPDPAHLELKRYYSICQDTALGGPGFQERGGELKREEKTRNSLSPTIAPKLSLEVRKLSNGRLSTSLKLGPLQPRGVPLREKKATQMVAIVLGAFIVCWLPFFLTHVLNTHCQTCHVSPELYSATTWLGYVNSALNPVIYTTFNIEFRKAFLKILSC
#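 Agonist-mode cell screen: cells plated at 1500/well and incubated overnight at 37 °C, then exposed to library compounds for 90 min at 37 °C. Detection reagent was added for 30–60 min at room temperature, and luminescence was read.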
# D1 antagonist: Antagonist of Human D 1 Dopamine Receptor: qHTS; D(1A) dopamine receptor (Homo sapiens), P21728; activity change, negative = inhibition, % at 10 µM; HEK293 TREx D1 cells, calcium flux, dopamine EC80; hits give low values; actives 3.2% (n = 360,000); in the data active means activity change below about -30%; further: on the % scale 0 is the no-effect control and ±100 the full control effect
#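 After overnight tetracycline induction at 30 C, force-coupled D1 HEK293 cells took up a no-wash calcium dye at room temperature. Compounds were added and monitored 180 s, and the response to EC80 dopamine was then recorded.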
# D3 antag: qHTS of D3 Dopamine Receptor Antagonist: qHTS | D(3) dopamine receptor (Homo sapiens), P35462 | D3R cells, DiscoveRx beta-arrestin luminescence, antagonist mode; hits give low values | max response, negative = inhibition, % | actives 2.5% (n = 360,000) | AID 652054, 2013; in the data active means max response below about -50%; inconclusive means no clear call, values can overlap the other calls; further: on the % scale 0 is the no-effect control and ±100 the full control effect
#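 Cells expressing the human receptor were seeded at 1500 cells/well, incubated overnight at 37 degrees C in 5% CO2, then exposed to library compounds with dopamine controls for 90 minutes at 37 degrees C before luminescent detection.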
# ERG-DNA inh: qHTS for Small Molecule Inhibitors of the ERG Ets/DNA interaction. fluorescence polarization, His-ERG Ets domain / labelled DNA. AID 624246, 2012. actives 0.028% (n = 370,000). Potency, µM (series often up to 76.9 µM), without a hit: at the highest dose FP activity, negative = inhibition, actives largely listed as inhibitors; active means well fitted inhibition curve with a large enough effect in the polarisation, with a control signal flat; inconclusive means small, poorly fitted or top-dose-only effect, or effect the other way, or a change in a side signal; inactive means no such curve, though single readings can be large or run the other way; the % refers to the polarisation;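 further: polarization taken with two DNA probes labelled with fluorescein and Texas red; potency means the concentration at half of the fitted maximal effect; % of control where 0% means no effect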
#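 His-tagged ERG Ets domain (1 uM in the protein solution; 300mM KCl, 50mM Tris-HCl, 1mM EDTA, 1mM DTT, pH 7.5) received compound, then a probe mix of 5 nM fluorescein-DNA and 100nM Texas-615-DNA. Fluorescence polarization was read for both dyes.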
# D1 ag: Allosteric Agonists of the Human D1 Dopamine Receptor: qHTS; HEK293 T-REx D1 cells, calcium flux, agonist mode; activation, % at 2 µM; actives 1% (n = 360,000); AID 504660, 2011; in the data active means activation above about 30%; further: 0% is about no effect
#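 Inducible HEK293 T-REx D1 cells, force-coupled to calcium signalling, were plated at 4000 cells/well with tetracycline and held overnight at 30 C. After no-wash calcium dye loading, compound-evoked calcium rise over 180 s flagged agonists.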
# The depositor's hits bear a star; ? = inconclusive; / = no result shown.
SMILES,D1 potentiator,DRD3 agonist,D1 antagonist,D3 antag,ERG-DNA inh,D1 ag
COc1cc(C2CC(=O)Nc3ccc4ccccc4c32)ccc1OC(=O)C(C)C (stereo not drawn),-1.4,-5.1,10.8,/,0.1%,3.8
Cn1cc(/C=C2\SC(=S)N(NC(=O)c3ccccc3)C2=O)c2ccccc21,-0.5,1.6,-12.0,2.1,16.8%,74.6*
OC(c1ccc2c(c1)OCO2)c1ncc(-c2ccc(Cl)cc2)[nH]1 (stereo not drawn),/,2.0,/,1.5,/,/
CC(C)COC(=O)C(N)C(C(=O)OCC(C)C)c1ccccc1 (stereo not drawn),-4.6,5.4,-34.5*,0.0,10.7%,1.7
CCn1nnnc1SCC(=O)NNC(=O)C1CCCCC1,-8.1,-2.5,6.0,-80.2*,3.7%,3.5
CCC1CCCCN1CCNC(=O)C1CCN(S(=O)(=O)c2cccc3nsnc23)CC1 (stereo not drawn),35.4*,3.4,-2.3,3.1,-3.9%,2.2
CCc1cccc(C)c1NC(=O)c1cc(S(=O)(=O)N2CCC3(CC2)OCCO3)ccc1F,-4.2,-23.6,-24.6,/,5.3%,-1.6
Cc1c(Cl)ccc2c1NC(=O)[C@]21N[C@@H](Cc2ccccc2)[C@H]2C(=O)N(c3ccc(F)cc3)C(=O)[C@H]21,16.3,4.0,-1.1,-9.6,-1.5%,33.6*
CN1CCN(c2ccc(CNC(=O)C3Cc4c(-c5cccc(F)c5)ccnc4O3)cc2)CC1 (stereo not drawn),/,-13.5,/,-56.1*,/,/
CCOC(=O)c1ccc(N/C=C\C(=O)c2cccc(OC)c2)cc1,1.5,3.3,-46.4*,-20.1,10.0%,11.3
Cc1ccc2[nH]c(C(=O)N3CCCC(Nc4ccc(F)cc4)C3)cc2c1 (stereo not drawn),-8.4,1.8,-30.1*,-12.5,-9.1%,3.2
OCCCn1c(C2CCCN2c2nc(-c3ccc(Cl)cc3)cs2)nc2cc(Cl)c(Cl)cc21 (stereo not drawn),/,7.6,/,0.0,15.7%,/
CCOc1cnn(-c2cc(Oc3ccc(C)cc3)ncn2)c(=O)c1Cl,5.0,3.6,5.6,-24.3,0.6%,1.8
CCc1nc2ccccc2c(C(=O)OCc2nnc(-c3ccccc3)o2)c1C,-3.6,2.0,-27.6,27.9,-1.4%,4.9
CCc1cccc(C)c1NC(=O)C1CC=CCC1C(=O)O (stereo not drawn),-2.7,-3.8,6.3,-3.9,6.6%,3.2
Cc1cc(N2CCN(c3ccccc3)CC2)nc(NCc2ccccc2)n1,-3.7,-6.5,-49.5*,0.3,12.5%,7.5
COc1ccc(C)cc1S(=O)(=O)N(CC(=O)NCc1ccco1)c1ccc(C)cc1,1.7,1.2,13.7,-4.5,3.9%,10.7
COc1ccc(C(C)(NC(C)=O)c2nc(-c3ccccc3OC)cs2)cc1 (stereo not drawn),/,-3.5,/,-88.4*,/,/
CCCNC(=O)c1ccc2snnc2c1,4.3,10.4,-7.1,0.0,7.3%,0.8
O=C1C=CC(=O)N1c1ccc(OC(F)F)cc1,-6.3,-20.2,-8.5,-54.6*,9.7%,0.4
COc1cc(C)nc(NCc2ccccc2)n1,-3.4,-5.0,2.5,7.3,-2.7%,3.7
O=c1cc(-c2c(F)c(F)c(F)c(F)c2F)oc2ccccc12,-1.4,-22.4,-1.2,-67.4*,/,10.5
COc1ccc(NC(=O)c2cccc(S(=O)(=O)N3CCCC3)c2)cc1OC,-2.6,-5.1,-12.4,?,0.5%,1.3
Cc1ccc(O)c2ncccc12,/,-8.3,/,/,/,/
CCCS(=O)(=O)c1nc(S(=O)(=O)c2ccc(C)cc2)c(N2CCC(C)CC2)s1,4.2,1.0,1.5,-6.0,1.8%,13.4
SMILES,D1 potentiator,DRD3 agonist,D1 antagonist,D3 antag,ERG-DNA inh,D1 ag
CN(C)CCN1C(=O)c2cccc3cc([N+](=O)[O-])cc(c23)C1=O,/,-4.0,/,26.7,?,/
COc1cc(C=O)ccc1OCCCOc1ccccc1[N+](=O)[O-],-4.0,3.5,-12.6,0.1,-4.2%,12.4
COc1cc(/C=C/C(=O)c2ccc3c(c2)OCO3)cc(Cl)c1O,/,4.7,-22.3,-7.1,116.2%,246.3*
Cc1cccc2sc(N(CCCN(C)C)C(=O)c3ccco3)nc12,-3.8,-3.8,-6.2,-13.0,0.7%,7.6
CCOC(=O)c1c(NC(=O)C2CCCCC2)sc2c1CCN(C(C)C)C2,-1.2,-11.8,56.3,-60.4*,1.0%,3.5
O=C(CSc1nc(=O)n2ccccc2n1)Nc1cccc2ccccc12,1.4,5.4,-2.8,24.7,6.5%,3.4
O=C(Nc1ccccc1)NC1(C(=O)NCc2ccc3c(c2)OCO3)CCCCC1,-1.2,-3.4,5.1,-3.9,1.3%,1.0
NS(=O)(=O)CCCc1ccccc1,-0.6,-5.6,-9.6,-1.2,3.5%,5.1
CC(C)(C)SCCNC(=O)c1ccc(CN2CCc3ccccc3C2)cc1,-2.5,-39.2,3.1,-74.0*,-3.6%,2.5
O=C(NCc1cccc(Cl)c1)C1Cc2c(-c3cccc(F)c3)ccnc2O1 (stereo not drawn),/,1.1,/,25.4,/,/
CCOC(=O)c1ccc(Oc2nc(NC)nc(SC)n2)cc1,-7.2,-4.2,-34.2*,-4.4,/,11.6
C/C(=N/NC(=O)c1sc(NS(=O)(=O)c2ccccc2)nc1C)c1sc(N)nc1C,-0.9,-2.1,3.4,2.7,3.5%,4.1
Cc1ccc(S(=O)(=O)c2nc(S(=O)(=O)c3ccc(C)cc3)c(N3CCN(CCO)CC3)s2)cc1,0.9,-17.6,-4.0,-91.6*,-2.3%,5.2
CCn1nc(C(=O)N2CCN(Cc3ccc4c(c3)OCO4)CC2)c2ccccc2c1=O,-2.1,2.5,-10.4,-11.6,-2.7%,1.5
CN(C)S(=O)(=O)c1cccc(COC(=O)c2cc([N+](=O)[O-])ccc2N2CCOCC2)c1,-2.4,0.6,-38.5*,7.3,-12.0%,4.4
COc1ccc(NC(=S)NC(NC(=O)c2cccc(Cl)c2)C(Cl)(Cl)Cl)c([N+](=O)[O-])c1 (stereo not drawn),-7.2,-9.4,1.0,-13.0,3.7%,20.6
COc1ccc(CN2CCN(C(=O)c3cccc(OC)c3OC)CC2)cc1OC,0.1,0.3,4.9,0.8,5.4%,5.0
S=C(NC1CCCC1)NC1CC1,-5.3,-4.6,-40.6*,7.3,-7.2%,5.8
